# Assay results: PubChem BioAssay (Tox21)
# Values joined by “and” are separate entries in the source; they are usually repeats but may differ in a detail not shown here. Equal entries are not always repeated. Unmarked numbers belong to inactive results. Results filed as inconclusive are left out. Entries that show only a call come without a potency. Active and inactive are the calls of the source. Unless noted, the call rests on the fitted dose curve; in most records, active means well fitted curve in the direction sought with a large enough effect in the repeat runs; inconclusive means weak or mixed curves; inactive means no such curve, though single readings can be large; an effect the other way counts as inactive or inconclusive.
# Columns and labels:
# [1] = qHTS assay to identify small molecule agonists of the estrogen receptor alpha (ER-alpha) signaling pathway in the presence of an antagonist - cell viability counter screen (AID 1259386);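 further: series mostly up to about 92 µM; cells exposed to compounds for 22 h at 37 °C before the viability read; nearly all actives have a fitted effect of over 30% in size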
# How it was run: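 ICI-182,780 at 10.0nM final accompanies the compound titration (15 concentrations, 22hr, 37C) on VM7Luc4E2 cells. The CellTiter-Fluor fluorescence readout runs in the same wells as the luciferase assay.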
# [2] = molecular target: Progesterone receptor (Homo sapiens) (UniProt P06401); experiment: qHTS assay to identify small molecule agonists of the progesterone receptor (PR) signaling pathway (AID 1346784; calls by dose curve; further: nearly all actives have a fitted effect of over 30% in size)
# How it was run: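 Agonist mode, quantitative HTS format in a HEK 293T line expressing a UAS-controlled beta-lactamase reporter; 16 hr compound exposure at 37C in 2% charcoal-stripped FBS, then LiveBLAzer B/G FRET fluorescence.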
# [3] = molecular target: Progesterone receptor (Homo sapiens) (UniProt P06401); experiment: qHTS assay to identify small molecule antagonists of the progesterone receptor (PR) signaling pathway (AID 1346795; active means well fitted inhibition curve with a large enough effect in the signal ratio in the repeat runs, not every such curve was filed as active; the % refers to the signal ratio; further: potency means the concentration at half of the fitted maximal effect)
# How it was run: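 HEK293T PR-UAS-bla reporter cells in charcoal-stripped serum (2%) received compound after a 6 hr settling period, followed by R5020 agonist at 1 nM final; 16 hr incubation preceded the FRET substrate step and fluorescence measurement.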
# [4] = qHTS assay to identify small molecule antagonists of the progesterone receptor (PR) signaling pathway - cell viability counter screen (AID 1346798); further: series mostly up to about 92 µM; nearly all actives have a fitted effect of over 50% in size
# How it was run: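 Same-well multiplex: after 16 hr at 37C with compound and R5020 stimulation, HEK293T cells carrying a UAS-bla reporter received LiveBLAzer substrate (2 hr RT), then CellTiter-Glo (30 min RT) for luminescent viability.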
# [5] = qHTS assay to identify small molecule agonists of the progesterone receptor (PR) signaling pathway - cell viability counter screen (AID 1346799; calls by dose curve; further: nearly all actives have a fitted effect of over 45% in size)
# How it was run: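 Counter screen for cytotoxicity: compound-treated PR-UAS-bla HEK293T cells (16 hr, 37C, 5% CO2) were assayed with CellTiter-Glo, luminescence measured after 30 min at room temperature.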
# [6] = qHTS assay to identify small molecule antagonists of the TGF-beta/Smad signaling pathway - cell viability counter screen (AID 1346824); further: nearly all actives have a fitted effect of over 50% in size
# How it was run: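 Cytotoxicity counter-screen run in the same wells as the beta-lactamase Smad reporter read: CellTiter-Glo luminescence after 30 min at room temperature. HEK 293T SBE-bla cells had 5 hr compound exposure at 37 C with TGF-beta1 (0.25 ng/mL stock).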
# [7] = qHTS assay to identify small molecule agonists of the TGF-beta/Smad signaling pathway - cell viability counter screen (AID 1346829); further: top concentration of the series differs between compounds; nearly all actives have a fitted effect of over 45% in size
# How it was run: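 Here the cytotoxicity of library compounds is measured in SBE-bla HEK 293T cells treated for 5 hr, using CellTiter-Glo added to wells already read for the beta-lactamase reporter.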
# [8] = qHTS assay to identify small molecule agonists of the TGF-beta/Smad signaling pathway (AID 1346859; active means well fitted activation curve with a large enough effect in the signal ratio in the repeat runs, not every such curve was filed as active; the % refers to the signal ratio; further: series mostly up to about 77 µM)
# How it was run: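 Smad-responsive beta-lactamase reporter cells (HEK 293T) received compounds from DMSO stocks after overnight attachment, were incubated 5 hr, then treated 2 hr with FRET substrate before dual-emission fluorescence measurement (405 nm excitation).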
# [9] = molecular target: Thyrotropin-releasing hormone receptor (Homo sapiens) (UniProt P34981); experiment: qHTS assay to identify small molecule antagonists of the thyrotropin-releasing hormone receptor (TRHR) signaling pathway (AID 1346877; active means well fitted inhibition curve with a large enough effect in the repeat runs, not every such curve was filed as active; further: series mostly up to about 51 µM)
# How it was run: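 Screening used HEK293 cells engineered with TRHR, with a brief 5 min room-temperature compound exposure preceding addition of TRH to 1 nM. The read-out was kinetic calcium-dye fluorescence, concentration-response from 15 doses in triplicate.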
# [10] = molecular target: Thyrotropin-releasing hormone receptor (Homo sapiens) (UniProt P34981); experiment: qHTS assay to identify small molecule agonists of the thyrotropin-releasing hormone receptor (TRHR) signaling pathway (AID 1346891; calls by dose curve;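 further: HEK293 cells expressing TRHR with calcium dye readout; series mostly up to about 58 µM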)
# How it was run: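 Agonist-mode calcium mobilisation screen: TRHR-transfected HEK293 cells cultured overnight (18 h), dye-loaded for 2 h at 37 °C, exposed to compounds, and monitored by fluorescence for 3 min.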
# [11] = Human pregnane X receptor (PXR) small molecule agonists, qHTS cell viability counter screen (AID 1346977); further: nearly all actives have a fitted effect of over 50% in size
# How it was run: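 Measures live-cell protease fluorescence (CellTiter-Fluor) in PXR-Luc HepG2 cells treated 24hr with compounds at 37C. Cells had 5hr to attach before pin transfer of DMSO solutions.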
# [12] = Caspase-3/7 induction in HepG2 cells by small molecules, qHTS assay (AID 1346978); further: nearly all actives have a fitted effect of over 15% in size
# How it was run: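 Caspase-3/7 induction was measured by Caspase-Glo 3/7 luminescence (30 min, room temperature) after a 17 hr compound exposure of wild-type HepG2 cells seeded at 2,000 per well and pre-incubated 5 hr.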
# [13] = Caspase-3/7 induction in CHO-K1 cells by small molecules, qHTS cell viability counter screen (AID 1346979); further: nearly all actives have a fitted effect of over 35% in size; further: potency means the concentration at half of the fitted maximal effect
# How it was run: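 In the same wells as the caspase read, viability of compound-treated wild-type CHO-K1 cells was assessed using CellTiter-Fluor, added after 16hr at 37C and measured by fluorescence following 1hr further incubation.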
# [14] = molecular target: Nuclear receptor subfamily 1 group I member 2 (Homo sapiens) (UniProt O75469); experiment: Human pregnane X receptor (PXR) small molecule agonists, qHTS assay (AID 1346982); further: nearly all actives have a fitted effect of over 35% in size; further: potency means the concentration at half of the fitted maximal effect
# How it was run: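 We seeded PXR-Luc HepG2 cells in assay medium containing 5% charcoal-stripped FBS, added compounds 5 hr later, incubated 24 hr, and read luminescence with ONE-Glo reagent.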
# [15] = molecular target: Acetylcholinesterase (Homo sapiens) (UniProt P22303); experiment: Acetylcholinesterase (AChE) small molecule antagonists: colormetric cell-based qHTS assay (AID 1347395; calls by dose curve; further: nearly all actives have a fitted effect of over 30% in size)
# How it was run: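 Endogenous AChE of human neuroblastoma SH-SY5Y cells was measured with an Ellman-type DTNB/acetylthiocholine mix. Compound pretreatment lasted 30 min at 37 C; substrate reaction ran 90 min at 37 C.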
# [16] = molecular target: Acetylcholinesterase (Homo sapiens) (UniProt P22303); experiment: Acetylcholinesterase (AChE) small molecule antagonists: enzyme-based qHTS assay (AID 1347397; calls by dose curve; further: nearly all actives have a fitted effect of over 55% in size); conditions: Potency: AChE enzyme activity inhibition
# How it was run: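 Absorbance-based detection of thiocholine with DTNB served as the read-out. Recombinant human AChE was exposed to compound for 30 min at RT before a 10 min RT incubation with acetylthiocholine.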
# [17] = Caspase-3/7 induction in CHO-K1 cells by small molecules, qHTS assay (AID 1346980); further: nearly all actives have a fitted effect of over 15% in size
# How it was run: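 Luminescent Caspase-Glo 3/7 read (30min, room temperature) quantified apoptosis induction. Cells were wild-type CHO-K1, treated with compound for 17hr at 37 C and 5% CO2.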
# [18] = Caspase-3/7 induction in HepG2 cells by small molecules, qHTS cell viability counter screen (AID 1346981); further: series mostly up to about 92 µM; nearly all actives have a fitted effect of over 30% in size
# How it was run: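 Multiplexed with the caspase-3/7 assay: HepG2 cells, 16 hr compound treatment, CellTiter-Fluor viability detection by fluorescence.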
# [19] = molecular target: Nuclear receptor subfamily 1 group I member 2 (Rattus norvegicus) (UniProt Q9R1A7); experiment: Rat pregnane X receptor (rPXR) activation by small molecules, qHTS assay (AID 1346983); conditions: rPXR luciferase reporter cells, One-Glo luminescence, 24 h; max activation: stronger effect = higher value; further: nearly all actives have a fitted effect of over 20% in size
# How it was run: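 Luminescent readout (One-Glo luciferase, 30 min room temperature) followed 24 hr compound treatment at 37 C of rPXR cells plated 2,000 per well and preincubated 5hr; qHTS format with compounds delivered in DMSO.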
# [20] = molecular target: Nuclear receptor subfamily 1 group I member 2 (Homo sapiens) (UniProt O75469); experiment: CYP3A4 induction through human pregnane X receptor (PXR) by small molecules, qHTS assay (AID 1346984); further: nearly all actives have a fitted effect of over 40% in size
# How it was run: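 qHTS, concentration-response format: HepG2 DPX-2 line, PXR/CYP3A4-luc. Exposure 24 h, 37C. Substrate Luciferin-IPA 3uM final, 3 h. Detection One-Glo, 30 min RT.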
# Chain of Thyrotropin-releasing hormone receptor (Homo sapiens) (P34981 whole entry, looked up): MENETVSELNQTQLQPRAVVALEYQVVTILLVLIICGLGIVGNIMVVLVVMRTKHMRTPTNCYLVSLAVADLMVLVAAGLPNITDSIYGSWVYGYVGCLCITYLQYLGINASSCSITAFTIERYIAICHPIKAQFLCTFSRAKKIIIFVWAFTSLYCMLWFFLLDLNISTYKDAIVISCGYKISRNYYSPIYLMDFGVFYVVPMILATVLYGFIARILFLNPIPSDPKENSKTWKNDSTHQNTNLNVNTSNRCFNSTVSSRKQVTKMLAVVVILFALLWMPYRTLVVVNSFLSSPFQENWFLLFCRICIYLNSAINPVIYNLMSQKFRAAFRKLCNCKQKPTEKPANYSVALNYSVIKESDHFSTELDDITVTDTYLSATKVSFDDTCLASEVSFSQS
# Chain of Acetylcholinesterase (Homo sapiens) (P22303 whole entry, looked up): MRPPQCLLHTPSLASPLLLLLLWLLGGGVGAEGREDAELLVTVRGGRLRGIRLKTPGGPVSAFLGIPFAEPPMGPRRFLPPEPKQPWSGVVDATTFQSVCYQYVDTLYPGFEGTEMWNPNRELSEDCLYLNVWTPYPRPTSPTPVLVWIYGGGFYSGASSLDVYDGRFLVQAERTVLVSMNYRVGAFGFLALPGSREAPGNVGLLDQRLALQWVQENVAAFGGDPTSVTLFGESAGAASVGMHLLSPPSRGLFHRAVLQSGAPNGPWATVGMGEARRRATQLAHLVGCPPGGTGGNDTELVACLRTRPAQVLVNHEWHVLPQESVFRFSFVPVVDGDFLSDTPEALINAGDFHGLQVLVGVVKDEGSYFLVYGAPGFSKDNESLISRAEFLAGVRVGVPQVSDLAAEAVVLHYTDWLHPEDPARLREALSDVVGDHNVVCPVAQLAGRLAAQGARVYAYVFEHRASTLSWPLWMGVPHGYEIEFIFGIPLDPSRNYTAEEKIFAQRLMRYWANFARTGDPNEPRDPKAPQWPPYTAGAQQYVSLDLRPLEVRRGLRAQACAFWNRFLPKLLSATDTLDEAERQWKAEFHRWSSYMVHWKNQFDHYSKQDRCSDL
# Chain of Nuclear receptor subfamily 1 group I member 2 (Homo sapiens) (O75469 whole entry, looked up): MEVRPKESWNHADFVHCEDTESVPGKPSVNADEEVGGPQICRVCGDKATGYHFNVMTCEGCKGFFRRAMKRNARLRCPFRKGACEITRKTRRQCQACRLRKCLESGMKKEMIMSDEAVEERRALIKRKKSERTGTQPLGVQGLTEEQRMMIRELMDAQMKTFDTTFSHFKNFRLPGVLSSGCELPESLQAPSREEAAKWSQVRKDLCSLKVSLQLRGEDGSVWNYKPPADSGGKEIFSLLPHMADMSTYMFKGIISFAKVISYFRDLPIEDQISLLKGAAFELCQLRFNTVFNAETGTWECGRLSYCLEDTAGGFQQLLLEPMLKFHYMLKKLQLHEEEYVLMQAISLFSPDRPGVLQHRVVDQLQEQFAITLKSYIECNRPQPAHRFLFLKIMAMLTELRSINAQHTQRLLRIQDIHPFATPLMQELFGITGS
# Chain of Progesterone receptor (Homo sapiens) (P06401 whole entry, looked up): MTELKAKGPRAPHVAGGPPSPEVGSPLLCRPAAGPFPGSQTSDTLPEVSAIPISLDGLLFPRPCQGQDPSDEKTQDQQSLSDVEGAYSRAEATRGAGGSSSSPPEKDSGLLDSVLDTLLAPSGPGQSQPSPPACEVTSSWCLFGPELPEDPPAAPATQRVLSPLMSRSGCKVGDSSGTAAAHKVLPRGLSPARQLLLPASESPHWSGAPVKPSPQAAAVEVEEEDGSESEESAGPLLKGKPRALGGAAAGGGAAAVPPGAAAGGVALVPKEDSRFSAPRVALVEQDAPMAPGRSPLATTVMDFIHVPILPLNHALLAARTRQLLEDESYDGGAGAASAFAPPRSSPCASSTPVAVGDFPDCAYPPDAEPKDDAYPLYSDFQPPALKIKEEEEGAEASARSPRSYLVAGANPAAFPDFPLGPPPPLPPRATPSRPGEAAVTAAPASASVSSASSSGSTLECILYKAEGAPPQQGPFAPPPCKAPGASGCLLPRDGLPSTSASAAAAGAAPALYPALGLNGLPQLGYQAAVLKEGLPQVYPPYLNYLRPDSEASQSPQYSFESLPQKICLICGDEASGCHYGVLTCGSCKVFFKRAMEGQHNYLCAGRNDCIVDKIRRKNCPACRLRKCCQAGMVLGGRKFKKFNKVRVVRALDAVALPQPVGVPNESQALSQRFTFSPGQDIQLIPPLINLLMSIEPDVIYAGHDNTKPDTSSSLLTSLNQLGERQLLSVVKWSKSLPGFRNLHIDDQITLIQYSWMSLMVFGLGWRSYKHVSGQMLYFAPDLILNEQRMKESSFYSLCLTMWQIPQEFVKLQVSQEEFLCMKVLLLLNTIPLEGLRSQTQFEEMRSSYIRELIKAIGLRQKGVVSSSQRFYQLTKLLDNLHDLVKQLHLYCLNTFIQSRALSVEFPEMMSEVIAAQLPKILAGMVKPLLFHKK
# Chain of Nuclear receptor subfamily 1 group I member 2 (Rattus norvegicus) (Q9R1A7 whole entry, looked up): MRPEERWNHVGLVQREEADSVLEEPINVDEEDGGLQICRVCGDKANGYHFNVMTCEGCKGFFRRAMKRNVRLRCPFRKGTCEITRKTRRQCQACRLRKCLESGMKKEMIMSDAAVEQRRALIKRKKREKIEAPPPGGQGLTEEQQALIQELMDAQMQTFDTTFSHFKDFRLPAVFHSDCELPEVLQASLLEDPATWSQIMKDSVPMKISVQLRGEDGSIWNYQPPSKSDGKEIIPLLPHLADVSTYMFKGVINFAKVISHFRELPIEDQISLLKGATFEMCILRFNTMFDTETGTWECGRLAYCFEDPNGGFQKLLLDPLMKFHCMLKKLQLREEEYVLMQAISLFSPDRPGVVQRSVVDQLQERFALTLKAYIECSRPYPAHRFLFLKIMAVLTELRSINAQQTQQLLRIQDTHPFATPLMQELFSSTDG
Compound,Potency [1],Potency [2],Potency [3],Potency [4],Potency [5],Potency [6],Potency [7],outcome [8],Potency [9],Potency [10],Potency [11],Potency [12],Potency [13],Potency [14],Potency [15],Potency [16],Potency [17],Potency [18],max activation [19],Potency [20]
C=CC(=O)OCC(C)C,inactive,inactive,inactive,inactive,inactive,inactive,inactive,inactive,inactive,inactive,inactive,inactive,inactive,48.2 µM (active),inactive,inactive,,,,
CC(C)(OO)c1ccccc1,inactive,inactive,inactive,inactive,inactive,inactive,inactive,inactive,inactive,,inactive,inactive,inactive,inactive,inactive,inactive,inactive,inactive,,
CCOc1nc(F)cc2nc(S(=O)(=O)Nc3c(Cl)cccc3Cl)nn12,inactive,inactive,inactive,inactive,inactive,inactive,inactive,inactive,inactive,inactive,inactive,,inactive,inactive,inactive,inactive,inactive,,,
CCBr,inactive,inactive,inactive,inactive,inactive,inactive,inactive,inactive,inactive,inactive,inactive,inactive,inactive,inactive,inactive,inactive,inactive,inactive,,
Cc1ccc2ccccc2c1,inactive,inactive,inactive,inactive,inactive,inactive,inactive,inactive,,inactive,inactive,inactive,inactive,inactive,inactive,inactive,inactive,inactive,,
ClP(Cl)(Cl)(Cl)Cl,inactive,inactive,inactive,inactive,inactive,inactive,inactive,inactive,inactive,inactive,inactive,inactive,,inactive,inactive,inactive,,inactive,,
ClC=C(Cl)Cl,inactive,inactive,inactive,inactive,inactive,inactive,inactive,inactive,inactive,inactive,inactive,inactive,inactive,inactive,inactive,inactive,inactive,inactive,-0.508%,inactive
CC(Cl)C(C)Cl (stereo unspecified),inactive,inactive,inactive,inactive,inactive,inactive,inactive,inactive,inactive,,inactive,inactive,inactive,inactive,inactive,inactive,inactive,inactive,,
Cc1cc(=O)[nH]o1,inactive,inactive,inactive,inactive,inactive,inactive,inactive,inactive,inactive,inactive,inactive,inactive,inactive,inactive,inactive,inactive,inactive,inactive,,
Cc1ccccc1CCl,inactive,inactive,inactive,inactive,inactive,inactive,inactive,inactive,inactive,,inactive,inactive,inactive,inactive,inactive,inactive,,inactive,,
C=CCOC(C)=O,inactive,inactive,1.91 µM (active),inactive,inactive,inactive,inactive,inactive,inactive,inactive,inactive,inactive,inactive,inactive,inactive,inactive,inactive,,,
CCC(Cl)CCl (stereo unspecified),inactive,inactive,inactive,inactive,inactive,inactive,inactive,inactive,inactive,inactive,inactive,inactive,inactive,inactive,inactive,inactive,inactive,inactive,,
C[C@@H]1CC[C@H]2[C@@H](C)C(=O)O[C@@H]3O[C@@]4(C)CC[C@@H]1[C@]32OO4,inactive,inactive,inactive,inactive,inactive,inactive,inactive,inactive,inactive,,inactive,inactive,4.22 µM (active),,,,inactive,inactive,,
NC(=O)C(Cl)(Cl)Cl,inactive,inactive,inactive,inactive,inactive,inactive,inactive,inactive,inactive,inactive,inactive,inactive,inactive,inactive,inactive,inactive,inactive,inactive,,
O=C(CCl)c1ccc(Cl)cc1Cl,inactive,inactive,inactive,inactive,inactive,inactive,inactive,inactive,inactive,inactive,inactive,inactive,68.2 µM (active) and 26.6 µM (active),60.8 µM (active) and 29.8 µM (active),inactive,inactive,inactive,inactive,,
C=CC(=O)OC,inactive,inactive,inactive,inactive,inactive,inactive,inactive,inactive,inactive,inactive,inactive,inactive,inactive,,,,inactive,inactive,,
